# According to the supplement of paper PMC3334620:
# In all, about 33,000 sequences were measured (“E-score (-0.5 to 0.5)”: median about -0.035, highest 2% from about 0.35 on). For the sample, the highest values were picked, then their nearest neighbours and some sequences at random.
# Target: T1, Pdr3 (UniProt P33200)
# T1 sequence: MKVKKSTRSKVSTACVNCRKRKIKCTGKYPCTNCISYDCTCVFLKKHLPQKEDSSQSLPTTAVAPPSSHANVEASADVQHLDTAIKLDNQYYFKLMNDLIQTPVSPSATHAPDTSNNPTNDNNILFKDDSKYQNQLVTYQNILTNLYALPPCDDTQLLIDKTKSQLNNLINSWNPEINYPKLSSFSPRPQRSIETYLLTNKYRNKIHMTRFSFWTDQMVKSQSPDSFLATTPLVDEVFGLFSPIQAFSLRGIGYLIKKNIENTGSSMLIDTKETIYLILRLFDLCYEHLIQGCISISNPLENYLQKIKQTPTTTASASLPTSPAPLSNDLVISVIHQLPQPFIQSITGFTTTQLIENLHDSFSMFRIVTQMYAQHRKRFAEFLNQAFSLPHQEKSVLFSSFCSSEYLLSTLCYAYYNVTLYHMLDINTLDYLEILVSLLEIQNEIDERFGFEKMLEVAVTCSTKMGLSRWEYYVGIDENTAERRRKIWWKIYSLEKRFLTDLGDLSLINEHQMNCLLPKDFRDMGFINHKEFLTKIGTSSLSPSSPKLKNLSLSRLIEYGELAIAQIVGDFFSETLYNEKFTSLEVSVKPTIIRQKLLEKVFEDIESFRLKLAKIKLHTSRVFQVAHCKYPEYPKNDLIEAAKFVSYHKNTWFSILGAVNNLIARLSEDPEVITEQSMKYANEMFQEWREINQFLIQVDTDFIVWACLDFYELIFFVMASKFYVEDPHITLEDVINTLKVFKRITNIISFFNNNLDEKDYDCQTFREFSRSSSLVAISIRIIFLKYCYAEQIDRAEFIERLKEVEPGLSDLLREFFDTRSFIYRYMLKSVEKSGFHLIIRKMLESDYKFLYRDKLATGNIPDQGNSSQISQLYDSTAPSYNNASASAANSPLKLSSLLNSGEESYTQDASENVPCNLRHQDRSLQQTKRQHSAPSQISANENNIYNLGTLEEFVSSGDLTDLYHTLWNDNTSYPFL
# Assay: PBM E-score (8-mer binding enrichment) (E-score (-0.5 to 0.5)); higher = stronger / more preferred TF binding
# Details: protein concentration: 200 nM; construct: GST-full length
# Description: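 Universal 'all 10-mer' protein binding microarrays (Agilent AMADID 015681) probed with GST-tagged S. cerevisiae TFs (full-length or DBD) made by in vitro transcription/translation (PURExpress), about 100-200 nM. Bound TF was detected with fluorescent anti-GST. Each ungapped 8-mer (which stands for itself and its reverse complement) is scored by the PBM enrichment score (E-score), a modified Wilcoxon-Mann-Whitney statistic from -0.5 to +0.5, computed with the Universal PBM Analysis Suite. Scale: above 0.35 generally sequence-specific binding.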
row,Sequence,PBM E-score
1,AATCAACA,0.115
2,CGTTCGGC,0.171
3,CGGCCTAC,0.158
4,GGGAACTA,0.0485
5,GCGGGGCA,0.129
6,AAACCGGA,0.346
7,ACAAGCCC,-0.157
8,GCTCGTAC,-0.126
9,ATGGAATG,0.184
10,GGGAAATA,0.0401
11,GAACATAC,0.0175
12,CTAACAGA,-0.028
13,CTCACCAG,-0.147
14,ATGCTACA,-0.24
15,CATGAAAC,0.0519
16,CCACAGGA,-0.15
17,GCCCCAGC,0.0198
18,TGACGGAA,0.445
19,CCCAGGGG,-0.115
20,CCGGAACC,0.476
21,ACACGGAA,0.438
22,CTTTCCCA,0.0901
23,CCCAACCG,0.00518
24,AACGCGGC,0.123
25,ACTGCCCG,0.179

row,Sequence,PBM E-score
1,CGGGGAGA,0.28
2,AACCTCCG,0.219
3,TCGGCCAA,0.12
4,CGGGATAA,0.408
5,GGCGGGGA,0.292
6,ACCCTCGG,0.156
7,CTACTTAC,-0.312
8,CTCTTCAG,-0.243
9,TAGTCATA,-0.247
10,GCCTCTTA,-0.109
11,CTGGATTC,0.105
12,ATTACCGG,0.243
13,CAGGAAAA,0.0238
14,GGGAATAC,0.162
15,AGCGGGTA,0.0103
16,CTTCCCGA,0.291
17,ACGGAGTA,0.297
18,GTCTCTTA,0.0669
19,CAGGAGAG,-0.174
20,ACTCCGTC,0.206
21,CCGTTCCC,0.253
22,AACGAGAA,-0.0948
23,ATCCCGGC,0.419
24,CCACCTTA,-0.0834
25,GCGGATCC,0.409

row,Sequence,PBM E-score
1,CGCACCAG,0.133
2,CATCCCCC,0.0287
3,CATCGGAA,0.422
4,ATGGCACG,0.117
5,GCACGGAA,0.451
6,ACGCGGAA,0.407
7,CTACAGCC,-0.129
8,CGGAAACA,0.451
9,CGGAAAAA,0.403
10,ATATTCCC,0.266
11,AGCGCCCT,0.0102
12,AGGAATTC,-0.00951
13,ATATAAGG,0.167
14,ACCGGGCA,0.102
15,AAGGAATA,-0.0227
16,ACGTTCCT,0.0124
17,ACACAGGG,0.0204
18,AATTCCTC,0.0037
19,GAGACTCC,0.0113
20,GCGGATAC,0.311
21,TGGATCAA,-0.168
22,AACCGCCA,-0.0357
23,GACGGAAC,0.475
24,GTTTCCGA,0.429
25,AAACTCTT,-0.264

row,Sequence,PBM E-score
1,CTCCGGGC,0.236
2,CGTACGGA,0.281
3,CGCCGGAG,0.299
4,AGGAATCC,0.0872
5,ATCCCAGG,0.113
6,GATCGGGC,0.142
7,GCTACTGA,0.00622
8,CCGCGCGC,0.332
9,CCTGGCCA,-0.107
10,GCAGAATA,-0.0373
11,AAGCCCGT,-0.162
12,CCGGGACG,0.365
13,CGTCCGGA,0.433
14,CAGCGGAC,0.176
15,CTTCGCGC,0.274
16,TGTCGGAA,0.383
17,GTGGAAGA,-0.0507
18,CGCGGGAA,0.429
19,AATATTCG,0.0118
20,CGACCGAG,0.124
21,CCTTGTGA,-0.0319
22,AACGTGAT,-0.0792
23,TCGCTAGA,-0.125
24,GGCCCCGA,0.181
25,AGGGCCCG,0.182

row,Sequence,PBM E-score
1,CGGGATCC,0.417
2,ACACAGTC,-0.0508
3,AAACCAGG,-0.0534
4,GCTTTCAC,-0.107
5,CCGCCACC,0.0657
6,CCTCCGGC,0.32
7,CTTTCCCC,0.117
8,CCCCGGGA,0.417
9,AACCCGGG,0.424
10,AACTGGCA,-0.0302
11,GGGAAGTA,0.097
12,AAGCGGAT,0.309
13,GATTCGGA,0.29
14,CAGGACCG,-0.0353
15,AATTCGCA,0.255
16,GATGGAAC,0.06
17,CCACCCGA,0.216
18,AGTTCCGC,0.467
19,CGGAATGC,0.434
20,CCTGGGAA,-0.0887
21,CTAGCATC,-0.172
22,ACGTTCCG,0.445
23,TGCGGAAA,0.357
24,CCGAGCCA,0.295
25,AAGATTGA,-0.131

row,Sequence,PBM E-score
1,AGGAATCA,-0.0475
2,AAAACGGA,0.314
3,ATCACGGG,0.0804
4,CCTAACTA,-0.0709
5,CGGAAGAA,0.378
6,CAATCCCG,0.392
7,CGGGACAG,0.359
8,ATGCGCAT,0.165
9,GCGGAGTA,0.245
10,CGGAAATA,0.45
11,ATGTCCGA,0.207
12,ACTCCTGG,-0.134
13,CATCCCGC,0.315
14,CCCGGAAC,0.467
15,CGCAAGAG,0.0334
16,AAACCCGA,0.243
17,CGGGAACG,0.285
18,AGTCCCGA,0.147
19,AAGAGTTC,-0.178
20,GACCTACC,0.0277
21,GTTCAAAC,-0.0193
22,AATCGGAC,0.212
23,GTCACGCA,-0.0717
24,TACGGCCA,-0.0624
25,GAATCAGC,-0.124

row,Sequence,PBM E-score
1,ACTCCATA,-0.0901
2,GCGGAGCC,0.296
3,AGTGCCTC,-0.229
4,ACCCGGAA,0.456
5,GACGCGCA,0.0698
6,AGCGGGGG,-0.158
7,GCTGGTAC,0.029
8,CGGAGCAG,0.403
9,GGGAACAA,0.188
10,AGCCCGCG,0.381
11,GCGTTCCC,0.139
12,CGGAAGAG,0.365
13,CACCCGGG,0.398
14,AGAGAAGG,-0.0862
15,CGGAGCCG,0.369
16,ATATCCCA,0.229
17,GCCTCACA,-0.114
18,CACCTGCA,-0.142
19,ACGTGGAG,-0.132
20,AATTTGCT,-0.114
21,AATCCGTC,0.314
22,CGATCTTC,0.0584
